POLK inh: inhibitors of human DNA polymerase kappa | Q9UBT6 | Potency, µM (top dose mostly 107 µM), usual class: inhibitors | hit rate 0.53% among 400,000 | purified Pol kappa, fluorescent DNA synthesis assay, 10 min | AID 588579
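Kinetic fluorescence readout at 0 and 10 min followed reaction start with substrate at 50 nM final. Beforehand, enzyme (10 nM Pol kappa) stood 15 min with compound at room temperature; buffer-only wells were negative controls.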
GLS inhibitor: blocks human kidney-isoform glutaminase activity | Potency, µM (series often up to 45.5 µM), most hits filed as inhibitors | AID 624170 | hit rate 0.21% among 410,000 | GLS enzymatic activity, qHTS titration
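Human kidney-isoform GLS in 45 mM KH2PO4 pH 8.2, 0.02% Tween-20, with compound, started with 1mM L-Glutamine (added stock). Glutamate oxidase/HRP/Amplex red coupled fluorescence read at start and after 30 min at RT.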
Pol beta inh: inhibitors of human DNA polymerase beta; Pol beta primer extension/strand displacement, fluorescence kinetic; Potency, µM (series often up to 114 µM), actives largely listed as inhibitors; hit rate 1.3% among 340,000; AID 485314
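Homogeneous kinetic assay of primer extension and strand displacement by 10 nM Pol beta, preincubated 15 min at room temperature with compound before 50 nM substrate (final) was added. Read at 0 and 10 min; four-parameter Hill fit.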
APEX1 inh: inhibitors of human APE1 endonuclease. recombinant APE1, TAMRA/BHQ-2 abasic DNA cleavage fluorescence. Potency, µM (titrated, usually from 65.8 µM), actives largely listed as inhibitors. hit rate 0.35% among 350,000. AID 2517; further: nearly all actives have a fitted effect of over 55% in size
Target sequence (P27695 whole entry, looked up): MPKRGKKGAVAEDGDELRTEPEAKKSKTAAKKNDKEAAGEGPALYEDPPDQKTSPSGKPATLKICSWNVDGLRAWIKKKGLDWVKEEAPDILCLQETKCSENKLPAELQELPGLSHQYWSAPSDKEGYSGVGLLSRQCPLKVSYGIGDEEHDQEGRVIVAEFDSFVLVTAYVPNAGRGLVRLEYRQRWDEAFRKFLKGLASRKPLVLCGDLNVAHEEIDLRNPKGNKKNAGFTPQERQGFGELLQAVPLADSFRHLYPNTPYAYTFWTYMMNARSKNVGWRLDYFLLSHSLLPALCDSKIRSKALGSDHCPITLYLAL
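0.75 nM APE1 + cpd, 15 min RT; start w/ 50 nM TAMRA/BHQ-2 THF-abasic dsDNA; kinetic fluor 525/598 nm ×3 reads @60 s; Δ(read3−read1); normalized to DMSO and NSC13755 control wells.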
POLI inh: blocks human DNA polymerase iota activity. Potency, µM (top dose mostly 115 µM), actives largely listed as inhibitors. hit rate 1% among 390,000. Pol iota fluorescent replication assay, 10 min. Q9UNA4. AID 588590
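Pol iota at 10 nM preincubated 15 min with compounds at room temperature; reaction started with fluorescent substrate, 50 nM final. Fluorescence read kinetically at 0 and 10 min; buffer-only wells as negative control.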
POLH inh: inhibitors of human DNA polymerase eta | Q9Y253 | recombinant Pol eta, fluorescent DNA replication assay | Potency, µM (series often up to 114 µM), usual class: inhibitors | hit rate 1.2% among 390,000 | AID 588591
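Fluorescent replication assay: 50 nM final substrate added after a 15 min room-temperature compound preincubation with 10 nM enzyme. Signal taken at 0 min and again at 10 min.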
Each line names hits and unclear results; the compound was inactive in the other large screens; ! = a repeat was not active. Hits are enriched below; roughly 2.4% of the tested compounds scored in any of these assays. The call rests on the fitted dose curve; in most records, active means well fitted curve in the direction sought with a large enough effect; inconclusive means small, poorly fitted or top-dose-only effect, or another doubt; inactive means no such curve, though single readings can be large; an effect the other way counts as inactive or inconclusive.

CN(/C=C/C(=C\C=[N+](C)c1ccccc1)OCCCS(=O)(=O)[O-])c1ccccc1	POLK inh inconclusive, Pol beta inh 50µM, POLI inh inconclusive
COc1ccc(-c2ccc(C(c3c(C)[nH][nH]c3=O)c3c(C)[nH][nH]c3=O)o2)c([N+](=O)[O-])c1	Pol beta inh inconclusive, APEX1 inh inconclusive, POLI inh 11µM
COc1ccc(S(=O)(=O)NC2(C(F)(F)F)NC(=O)N(CCc3ccccc3)C2=O)cc1 (stereo unspecified)	none
Nc1nonc1-n1nnc(C(=O)N/N=C/c2ccoc2)c1-c1ccccc1	none
O=C(NNC(=O)c1ccc(Br)s1)NC1CCCCC1	Pol beta inh 22µM
Clc1ccccc1Nc1nc(-c2ccncc2)nc2ccccc12	POLI inh 50µM
O=C(Cc1ccccc1Cl)NC1(O)C(=O)c2ccccc2C1=O	APEX1 inh inconclusive, POLI inh 5.01µM, POLH inh inconclusive
O=c1[nH]c(-[n+]2ccccc2)c(/C=N/N=C(\[O-])c2ccccc2)s1	APEX1 inh inconclusive
CCOC(=O)CSc1nc2sc(C(=O)O)c(C)c2c(=O)[nH]1	none
Cc1cc(CN(C)C(=O)CC2C(=O)NCCN2Cc2ccc(-c3ccccc3)cc2)on1 (stereo unspecified)	none
Cc1cc(C)cc(NC(=O)CSCc2nc3c(nnn3Cc3ccc(F)cc3)c(=O)[nH]2)c1	GLS inhibitor inconclusive, POLI inh 44.7µM, POLH inh inconclusive (no result: Pol beta inh, APEX1 inh)
CCn1c(SCC(=O)Nc2oc(-c3ccccc3)c(-c3ccccc3)c2C#N)nnc1-c1ccncc1	POLK inh inconclusive, POLI inh inconclusive, POLH inh 70.8µM
CCC[C@@H]1C[C@@H](C(=O)N[C@@H]([C@H]2O[C@H](SC)[C@H](O)[C@@H](O)[C@H]2O)[C@H](C)Cl)N(C)C1	none (no result: POLK inh, GLS inhibitor, Pol beta inh, POLI inh, POLH inh)
Cc1cccc(C)c1NC(=S)NCCc1ccc(O)c(O)c1	GLS inhibitor 4µM
C#CCOCCOCCOCCNc1nc(N2CCN(C(=O)Cn3cc(CCCN=C(N)N)nn3)CC2)nc(N2CCN(C(=O)Cn3cc(CCCN=C(N)N)nn3)CC2)n1	Pol beta inh 1.6µM, APEX1 inh inconclusive (no result: POLK inh, GLS inhibitor, POLI inh, POLH inh)
O=C(O)c1ccc(Cl)c(S(=O)(=O)Nc2ccc3[nH]c(=O)[nH]c3c2)c1	POLK inh inconclusive, Pol beta inh 3.55µM, APEX1 inh inconclusive, POLI inh inconclusive, POLH inh inconclusive
O=C(O)c1ccc(N/N=C/c2ccc(-c3ccc(Cl)cc3Cl)o2)cc1	Pol beta inh inconclusive, POLH inh inconclusive
CCN(Cc1ccccc1)c1ccc(/C=C/c2ccnc3ccccc23)cc1	none (no result: GLS inhibitor, Pol beta inh, APEX1 inh, POLH inh)
Cc1cc(S(=O)(=O)NCC(c2ccco2)S(=O)(=O)c2cccs2)ccc1F (stereo unspecified)	POLI inh inconclusive (no result: APEX1 inh)
CCC1=NN2C(=N)/C(=C/c3ccc(OS(=O)(=O)c4ccccc4)cc3)C(=O)N=C2S1	Pol beta inh inconclusive, POLH inh 44.7µM
O=C(OC1CCOC1=O)c1ccc(Cl)c(S(=O)(=O)N2CCCCC2)c1 (stereo unspecified)	Pol beta inh inconclusive, APEX1 inh inconclusive
O=C(COc1ccccc1)NC1C(=O)N2C(C(=O)O)=C(Cl)CSC12 (stereo unspecified)	POLI inh inconclusive, POLH inh inconclusive
Cn1cc(NC(=O)c2cc(NC(=O)c3cc(NC=O)cn3C)cn2C)cc1C(=O)NCCC(=N)N	POLK inh 0.79µM, Pol beta inh 14µM (no result: POLI inh, POLH inh)
O=C(C[C@@H]1C/C=C\C[C@H](NC(=O)OCC2c3ccccc3-c3ccccc32)C(=O)OC[C@@H]2CCCN2C1=O)NCCO	APEX1 inh 9.47µM (no result: Pol beta inh)
COC/C=C/C1=CC2=CC(=O)C(C)(OC(=O)c3cnc4ccccc4n3)C(=O)C2=CN1Cc1ccc(OC)cc1 (stereo unspecified)	POLK inh inconclusive, Pol beta inh 39.8µM, POLI inh inconclusive, POLH inh 28.2µM
CN1CCN(C2=C(NS(=O)(=O)c3ccccc3)C(=O)c3ccccc3C2=O)CC1	none
CCc1ccc(N2CSC3=C(C#N)C(c4cccs4)CC(=O)N3C2)cc1 (stereo unspecified)	POLK inh 79µM, GLS inhibitor inconclusive, Pol beta inh inconclusive, POLI inh 11µM, POLH inh inconclusive
O=C(NCCOCCn1c(=O)oc2ccccc21)Nc1ccc(F)cc1	none (no result: APEX1 inh)
O=C1NC(=O)/C(=C/c2ccco2)N1	none (no result: Pol beta inh)
Cc1onc(-c2ccccc2)c1-c1csc(COc2ccccc2)n1	none
CCOCCCNC(=O)c1ccc(N2CCOCC2)c(NS(=O)(=O)c2ccc(OC)cc2)c1	none
Cc1nnc(N/N=C/c2ccccc2O)n1N	POLI inh 14µM
Cc1ccnc2nc(C(=O)OCC(=O)c3ccccc3)nn12	none (no result: Pol beta inh)
O=S(=O)(NCC1CCCO1)c1cc(Cl)ccc1Cl (stereo unspecified)	none
O=C(O)C1Nc2c(C(=O)N3CCOCC3)cccc2C2C=CCC12 (stereo unspecified)	POLK inh 45µM, GLS inhibitor 2.5µM, Pol beta inh 20µM, APEX1 inh inconclusive, POLI inh 11µM, POLH inh 3.2µM
CCc1ccc(C2=NN(CCC(=O)NCCc3ccc(OC)c(OC)c3)C(=O)CC2)cc1	none (no result: APEX1 inh)
Cc1ccc(-c2nn(C)c(=O)c3ccccc23)cc1S(=O)(=O)NCCN1CCOCC1	POLI inh inconclusive, POLH inh inconclusive
COCCNC(=O)/C(C#N)=C/c1cccc(/C=C(\C#N)C(=O)NCCOC)c1	none
CCN(CCCCCCN)c1ccc2c(=O)[nH][nH]c(=O)c2c1	POLH inh 79µM
CCCCCn1c(N)c(-c2nc3ccccc3s2)c2c([N+](=O)[O-])nn(CC)c(=O)c21	none
O=C(NCCN1CCOCC1)c1cc(-c2ccc(Cl)cc2Cl)on1	none
O=C(O)c1ccc(N/N=C/c2cc3cc4c(cc3nc2Cl)OCCO4)cc1	APEX1 inh inconclusive, POLI inh inconclusive, POLH inh 45µM
Cc1ccc2c(CC(=O)OCc3csc(C)n3)coc2c1	none
CCn1c(SCC(=O)NCc2cccs2)nnc1-c1cccs1	none
COc1cccc(=O)c2c(C)n(CC(=O)c3ccccc3)c(C)c12	Pol beta inh 22.4µM, POLI inh inconclusive, POLH inh inconclusive
Cc1cccc(NC(=O)CN2C(=O)N/C(=C/c3ccc(C)o3)C2=O)c1	APEX1 inh inconclusive, POLI inh inconclusive
CN(CC(=O)Nc1ccccc1Cl)C(=O)COC(=O)c1ccc(C(F)(F)F)cc1	none (no result: Pol beta inh)
COc1cc(OC)c(-c2nn3c(-c4cc(C)[nH]n4)nnc3s2)cc1OC	none (no result: GLS inhibitor, Pol beta inh, APEX1 inh, POLH inh)
O=C(c1cc(-c2ccco2)nn1-c1cccc(Cl)c1)N1CCCCC1	POLK inh inconclusive, Pol beta inh inconclusive, POLI inh inconclusive, POLH inh 18µM
Cc1cccc(NC(=O)CCc2nc3sc4c(c3c(=O)[nH]2)CCCC4)c1	POLH inh inconclusive (no result: Pol beta inh)
CCOc1ccc(CNC(=O)C2CCN(c3nnc(C)c4c(C)n(-c5ccc(C)cc5)nc34)CC2)cc1	Pol beta inh 7.94µM, POLI inh inconclusive, POLH inh inconclusive
Cc1cccc(N2CCN(C(=O)C3CC(=O)N(c4ccc5c(c4)OCCO5)C3)CC2C)c1 (stereo unspecified)	none (no result: Pol beta inh)
COc1ccc(OC)c(N=Nc2c(O)c3ccccc3[nH]c2=O)c1	GLS inhibitor inconclusive, POLI inh inconclusive, POLH inh 40µM (no result: Pol beta inh, APEX1 inh)
